# Compound activity as filed in PubChem BioAssay.
# TrxR1 inh: blocks rat thioredoxin reductase 1 | O89049 | recombinant rTrxR1, NADPH fluorescence consumption, selenite substrate | Potency, µM (top dose mostly 114 µM), without a hit: top-dose activity change, negative = inhibition, usual class: inhibitors | actives 1% (n = 390,000); further: potency means the concentration at half of the fitted maximal effect; on the % scale 0 is the no-effect control and ±100 the full control effect; nearly all actives have a fitted effect of over 65% in size
# Target sequence (O89049 whole entry, looked up): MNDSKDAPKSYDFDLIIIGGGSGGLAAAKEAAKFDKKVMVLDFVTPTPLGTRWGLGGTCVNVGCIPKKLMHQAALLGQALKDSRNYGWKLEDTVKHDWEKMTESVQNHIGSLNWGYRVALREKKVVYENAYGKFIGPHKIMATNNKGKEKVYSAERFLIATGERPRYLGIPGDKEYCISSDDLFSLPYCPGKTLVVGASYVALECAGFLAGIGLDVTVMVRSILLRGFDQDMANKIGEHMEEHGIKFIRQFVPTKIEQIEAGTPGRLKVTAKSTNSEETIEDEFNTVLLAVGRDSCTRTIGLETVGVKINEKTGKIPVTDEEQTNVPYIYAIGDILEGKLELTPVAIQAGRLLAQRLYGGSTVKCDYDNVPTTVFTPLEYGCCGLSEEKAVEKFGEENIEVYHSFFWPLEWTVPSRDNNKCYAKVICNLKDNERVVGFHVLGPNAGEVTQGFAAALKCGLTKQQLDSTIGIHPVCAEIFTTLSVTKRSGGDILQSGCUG
#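 Rat TrxR1 (90 nM in the dispensed reagent) was pre-reduced with 400 uM NADPH for 5 min at room temperature, then incubated with compound for 15 min. After 400 uM selenite was added, NADPH fluorescence (Ex 340/Em 450 nm) was followed for 8 min.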
# A-T KAP1 phos: potential ataxia-telangiectasia treatments restoring KAP-1 phosphorylation | F2112 A-T fibroblasts, KAP-1 phosphorylation AlphaLISA; neocarzinostatin DNA damage 30 min before lysis | Potency, µM (doses to about 57.5 µM), for inactives: top-dose activation, actives largely listed as activators | actives 0.19% (n = 320,000) | AID 485349; further: potency means the concentration at half of the fitted maximal effect; % of control where 0% means no effect; nearly all actives have a fitted effect of over 45% in size
#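 hTERT-immortalized A-T patient fibroblasts (F2112), 500 cells/well in OPTI-MEM, 1% FBS, got compounds for 60 min, then NCS for 30 min at 37C. Lysates were then assayed for phospho-KAP-1 by AlphaLISA (anti-pKAP1 donor, anti-KAP1 acceptor beads), 6 hr at 25C.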
# Pin1 inhibitor: human Pin1 inhibition. Pin1 FP peptide displacement, HiFluor488, 10 min. Potency, µM (series often up to 115 µM), without a hit: top-dose activity, negative = inhibition, hits mostly inhibitors. actives 0.009% (n = 390,000). AID 504891; active means well fitted inhibition curve with a large enough effect in the polarisation, with a control signal flat, not every such curve was filed as active; inconclusive means small, poorly fitted or top-dose-only effect, or effect the other way, or a change in a side signal; inactive means no such curve, though single readings can be large or run the other way; the % refers to the polarisation; further: potency means the concentration at half of the fitted maximal effect; on the % scale 0 is the no-effect control and ±100 the full control effect
# Target sequence (Q13526 whole entry, looked up): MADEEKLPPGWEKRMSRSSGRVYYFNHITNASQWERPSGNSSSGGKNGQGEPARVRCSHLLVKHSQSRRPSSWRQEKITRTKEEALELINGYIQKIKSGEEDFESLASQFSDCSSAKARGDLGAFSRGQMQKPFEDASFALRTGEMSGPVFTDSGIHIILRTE
# pAkt inh: blocks phosphorylation of Akt. Neuro2A IGF-stimulated pAkt S473 HTRF, 20 min; stronger effect = lower value. activity change, % for hits at 50 µM. actives 0.32% (n = 360,000). AID 651550; in the data active means activity change below about -80%; inconclusive means mostly about -51% to -80%; further: on the % scale 0 is the no-effect control and ±100 the full control effect
#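 Neuro2A cells in DMEM with 0.5% FBS, overnight at 37 deg C, given compound at single 50 µM final, then IGF (6 nM final) for 20 min at 37 deg C. Lysed; phospho-Akt Ser473 by HTRF after 24 h, 665/615 ratio.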
# TrxR1 substrate: rat thioredoxin reductase 1 substrate activity. O89049. purified TrxR1 substrate turnover, NADPH consumption readout. Potency, µM (top dose mostly 114 µM), for the others: at the highest dose activity change, negative = substrate turnover. actives 0.01% (n = 390,000); further: potency means the concentration at half of the fitted maximal effect; on the % scale 0 is the no-effect control and ±100 the full control effect; nearly all actives have a fitted effect of over 50% in size
#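 Rat TrxR1, dispensed at 90 nM, was prereduced with 400 uM NADPH (final) for 5 min at ~22 deg C, then incubated with compound 15 min before 400 uM selenite. A first-read NADPH fluorescence drop versus no-compound background flagged substrates.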
# N370S GC mod: N370S glucocerebrosidase modulation, Gaucher chaperone candidate; Potency, µM (top dose mostly 59.4 µM), for inactives: top-dose activity change, negative = inhibition, most hits filed as inhibitors; N370S GC spleen homogenate, 4MU-glucoside fluorescence; actives 0.092% (n = 330,000); P04062;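 further: potency means the concentration at half of the fitted maximal effect; 0% = full enzyme activity and -100% = no enzyme basal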
# An asterisk follows results filed as active; i = inactive; ? = inconclusive; . = no result given; [ ] = another dose, or the depositor's remark. Sampled rows, rich in hits. Any-hit rate of the full collection: about 1.4%. Unless noted, the call rests on the fitted dose curve; in most records, active means well fitted curve in the direction sought with a large enough effect; inconclusive means small, poorly fitted or top-dose-only effect, or another doubt; inactive means no such curve, though single readings can be large; an effect the other way counts as inactive or inconclusive.
SMILES,TrxR1 inh,A-T KAP1 phos,Pin1 inhibitor,pAkt inh,TrxR1 substrate,N370S GC mod
CCCCS(=O)(=O)c1oc(-c2ccc(F)cc2)nc1S(=O)(=O)c1ccccc1,1.1µM*,.,.,.,-3%,.
Cc1ccc(O)c(C2=Nc3ccccc3N=C(c3ccco3)C2)c1,9%,-7%,60%,?,-2%,3%
COc1ccc(C2Nc3ccccc3C(=O)N2C2CCCC2)cc1COc1ccc(NC(C)=O)cc1 (stereo not given),.,.,7%,.,.,.
CCN1C(=O)[C@H]2[C@@H](c3ccc(-c4cccc(Cl)c4)cc3)N[C@@](CC(C)C)(C(=O)OC)[C@H]2C1=O,17%[57.1 µM],-8%,0%,i,4%[57.1 µM],.
O=C(Nc1ccncc1)c1cnn2c1NC(=C1CC1)C=C2C(F)F,-10%,.,.,.,-1%,.
O=C(Oc1ccccc1[N+](=O)[O-])c1cccnc1,14µM*,4%,-4%,i,-4%,-25%
O=C(c1ccco1)N1CCN(C(=O)c2sccc2-c2ccccc2)CC1,16µM*,1%,-5%,i,5%[57.1 µM],4%
COc1ccc(CCNS(=O)(=O)c2cccc(S(=O)(=O)N3CCCC3)c2)cc1OC,8%,-3%,-19%,i,-3%,2%
O=C(Nc1ccc(Cl)c(Cl)c1)c1csc(-c2ccccc2)n1,-5%,6%,5%,i,-3%,8%
C#C[C@]1(O)CC[C@@H]2[C@H]3CCC4=Cc5oncc5C[C@]4(C)[C@@H]3CC[C@@]21C,.,.,.,.,.,-18%[21.6 µM]
C=CCNc1oc(-c2cccc(F)c2)nc1C#N,7.1µM*,-9%,3%,.,-1%,.
Clc1ccc(CSc2nnc(-c3cccnc3)n2Cc2ccco2)c(Cl)c1,40µM*,17%,39%,i,-10%,2%
CCCN(CCC)CCNC(=O)Cn1cnc2sc(C)c(S(=O)(=O)N3CCN(c4ccccc4OC)CC3)c2c1=O,23%,.,0%,.,7%[2.29 µM],.
CS(=O)(=O)n1nc(OC(=O)c2cc(Br)ccc2Cl)cc1N,6.3µM*,8%,4%,i,0%,4%
CC(C)C1NC2(C(=O)c3ccccc3C2=O)C2C(=O)N(c3ccc(F)cc3)C(=O)C12 (stereo not given),45µM*,0%,?,-120%*,5%,2%
Cc1ccc(NC(=O)c2cc(-c3cccs3)nc3ccccc23)c(C)c1,10%,.,?,.,26%,.
Clc1ccc(SCCn2cncn2)cc1,7%,5%,-4%,i,-2%,-5%
N=C1/C(=C\c2coc3ccccc3c2=O)C(=O)N=C2SC(c3ccncc3)=NN12,?,-6%,?,i,18%[0.0914 µM],-21%
CCN(C(=O)COC(=O)/C=C/c1ccc(F)cc1)C1CCCCC1,4%,4%,-9%,i,-3%,.
COc1ccccc1/C=C1\C=Cc2ccccc21,22µM*,.,.,.,-13%,.
CCOc1ccc(C(=O)CC(C(=O)O)N2CCCCC2)cc1 (stereo not given),14µM*,11%,0%,i,-10%,.
CC(=O)n1c2ccccc2c2ccccc21,-6%[57.1 µM],-3%,1%,.,2%[57.1 µM],-5%
Cc1ccccc1NC(=S)NC(=O)/C=C/c1ccco1,16µM*,-1%,?,i,5%,-13%
O=C(c1ccccc1)c1cc(Cl)ccc1N1C(=O)C=CC1=O,0.79µM*,?,8%,i,7%,-3%
O=C(NN=Cc1c(O)ccc2ccccc12)c1ccc2c(c1)OCO2,14%,-25%,64%,i,-2%,.
SMILES,TrxR1 inh,A-T KAP1 phos,Pin1 inhibitor,pAkt inh,TrxR1 substrate,N370S GC mod
CCN(CCO)C1CC(=O)N(c2ccccc2C)C1=O (stereo not given),50µM*,-17%,-2%,i,0%,-1%
Cc1cc(C)c(S(=O)(=O)/N=C2/C=C(Sc3ncn[nH]3)C(=O)c3ccccc32)cc1C,?,?,38µM*,i,14µM*,15%
O=C1CCCC2=C1C1(CCCC1)N=C(Nc1nc3cc(Cl)ccc3o1)N2,.,.,5%,.,.,.
c1csc(C2C3=C(Nc4ncnn42)c2ccccc2OC3)c1 (stereo not given),79µM*,-2%,1%,i,18%,0%
Cc1cc2c(s1)c1cnn(Cc3c(F)ccc(F)c3Cl)c(=O)c1n2C,.,.,25%,.,.,.
CCOCC(=O)Nc1nnc(SCCOC)s1,-9%,0%,5%,-85%*,-6%,6%
Cc1cc(C)n(S(=O)(=O)c2cc(Cl)ccc2Cl)n1,11%[57.1 µM],5%,-9%,-121%*,4%[57.1 µM],4%
CCOC(=O)CSc1cc(C)c(C#N)c2nc3ccccc3n12,1.1µM*,-3%,6%,i,9%[57.1 µM],1%
O=[N+]([O-])c1ccc(N2CCN(C(=S)NC3CCCCC3)CC2)cc1,-10%[57.1 µM],-10%,12%,-112%*,-3%[57.1 µM],-7%
Cc1ccc(N2CCN(S(=O)(=O)c3cccc4ccccc34)CC2)cc1Cl,15%,.,26%,.,2%,.
CN(C)CCC(=O)c1cccc(Br)c1,0.32µM*,-2%,2%,i,0%,6%
Nc1ccc(-c2nc3cc(N)ccc3o2)cc1,14%,5%,0%,i,59%,-5%
COc1cccc(NC(=O)c2ccccc2-c2nc(-c3ccccc3)no2)c1,13%[57.1 µM],6%,12%,i,7%[57.1 µM],?
Cc1oc(=O)c(NC(=O)c2cccc(Cl)c2)cc1C(=O)c1ccccc1,35µM*,17%,22%,i,3%,11%
CCCc1[nH]nc2c1C(Cc1ccccc1)C(C#N)=C(N)O2 (stereo not given),?,6%,-3%,-106%*,-2%,1%
CCN1CCN(C(=S)c2ccc(Cl)cc2)CC1,-17%[57.1 µM],-5%,3%,-115%*,-7%[57.1 µM],-16%
O=c1[nH]c2cc3c(cc2cc1CN(Cc1cccnc1)Cc1nnnn1Cc1ccco1)OCCO3,11µM*,-2%,?,i,56%,-16%
COc1cccc(/C=C/c2ccc3ccccc3[n+]2C)c1OC,22%,.,.,.,118%,.
O=C(NC(=S)Nc1ccc(N2CCOCC2)cc1)c1ccccc1,?,-10%,-1%,i,2%[57.1 µM],2%
